According to PubChem BioAssay (NCATS):
Results filed as inconclusive are left out. Activity calls are given as the source filed them. Calls come from the whole dose curve; as a rule, active = well fitted curve in the direction sought with a large enough effect; inconclusive = small, poorly fitted or top-dose-only effect, or another doubt; inactive = no such curve, though single readings can be large; an effect the other way counts as inactive or inconclusive.

Key:
[1] = qHTS of pediatric cancer cell lines to identify multiple opportunities for drug repurposing: Primary screen for LAN-5 cells (AID 1347100);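 note: plate controls were DMSO neutral control for no effect and bortezomib positive control for full effect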
Procedure, shortened: (§1)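 Cells (500-1,000/well) in growth media were settled 5 h at 37 degrees C, then given compounds for 48 h. Viability was read as CellTiter-Glo luminescence. Primary runs used MIPE at 11 points (0.78 nM-46 µM) and NPC at 8 points (0.59 nM-46 µM); follow-ups used 11 points.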

[2] = qHTS of pediatric cancer cell lines to identify multiple opportunities for drug repurposing: Primary screen for BT-12 cells (AID 1347101);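 note: plate controls were DMSO for no effect and bortezomib positive control for full effect; nearly all actives have a fitted effect of over 25% in size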
Procedure, shortened: (§2)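 Cells (500-1,000/well) rested 5 h, then received compounds for 48 h; metabolically active cells were measured by CellTiter-Glo luminescence. Final concentrations spanned up to 46 µM (MIPE, 11-point) or 0.59 nM-46 µM (NPC, 8-point) in primary screens, 11-point in follow-ups.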

[3] = qHTS of pediatric cancer cell lines to identify multiple opportunities for drug repurposing: Primary screen for Rh18 cells (AID 1347102); note: % is set by controls: 0 for no effect and ±100 for the full control effect; nearly all actives have a fitted effect of over 65% in size
Procedure, shortened: as §1

[4] = qHTS of pediatric cancer cell lines to identify multiple opportunities for drug repurposing: Primary screen for OHS-50 cells (AID 1347103);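 note: plate controls were DMSO neutral control for no effect and bortezomib positive control for full effect; nearly all actives have a fitted effect of over 40% in size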
Procedure, shortened: as §2

[5] = qHTS of pediatric cancer cell lines to identify multiple opportunities for drug repurposing: Primary screen for RD cells (AID 1347104);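 note: plate controls were DMSO for no effect and bortezomib for full effect; nearly all actives have a fitted effect of over 55% in size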
Procedure, shortened: (§3)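 Quantitative HTS format: each compound titrated (MIPE 11 points from 0.78 nM, NPC 8 points from 0.59 nM) onto cells plated 5 hours earlier. After 48 h at 37 degrees C, CellTiter-Glo luminescence was recorded.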

[6] = qHTS of pediatric cancer cell lines to identify multiple opportunities for drug repurposing: Primary screen for MG 63 (6-TG R) cells (AID 1347105); note: % is set by controls: 0 for no effect and ±100 for the full control effect; nearly all actives have a fitted effect of over 50% in size
Procedure, shortened: as §3

[7] = qHTS of pediatric cancer cell lines to identify multiple opportunities for drug repurposing: Primary screen for control Hh wild type fibroblast cells (AID 1347106);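 note: series mostly up to about 46 µM; % is set by controls: 0 for no effect and ±100 for the full control effect; a drop in luminescence marks cytotoxicity and a rise apparent proliferation; nearly all actives have a fitted effect of over 55% in size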
Procedure, shortened: as §1

[8] = qHTS of pediatric cancer cell lines to identify multiple opportunities for drug repurposing: Primary screen for Rh30 cells (AID 1347107); note: series mostly up to about 46 µM; % is set by controls: 0 for no effect and ±100 for the full control effect; nearly all actives have a fitted effect of over 75% in size
Procedure, shortened: as §1

[9] = qHTS of pediatric cancer cell lines to identify multiple opportunities for drug repurposing: Primary screen for Rh41 cells (AID 1347108);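 note: series mostly up to about 46 µM; luminescence drop marks cytotoxic hits; nearly all actives have a fitted effect of over 70% in size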
Procedure, shortened: as §3

COc1ccc(C2C(=O)c3ccccc3C2=O)cc1
inactive: Potency [1] | Potency [2] | Potency [3] | Potency [4] | Potency [5] | Potency [6] | Potency [7] | Potency [8]

CCCC(=O)Nc1ccc(OCC(O)CNC(C)C)c(C(C)=O)c1 (stereo unspecified)
inactive: Potency [1] | Potency [2] | Potency [3] | Potency [4] | Potency [5] | Potency [6] | Potency [7] | Potency [8] | Potency [9]

CC1(C)OC[C@@H](COC(=O)CCc2ccc(OC[C@@H](O)CNCCNC(=O)N3CCOCC3)cc2)O1
inactive: Potency [1] | Potency [2] | Potency [3] | Potency [4] | Potency [5] | Potency [6] | Potency [7] | Potency [8] | Potency [9]

Cc1c(C(N)=O)cc([N+](=O)[O-])cc1[N+](=O)[O-]
inactive: Potency [1] | Potency [2] | Potency [3] | Potency [4] | Potency [5] | Potency [6] | Potency [7] | Potency [8] | Potency [9]

Cc1c(C(C)C)c(=O)n(-c2ccccc2)n1C
inactive: Potency [1] | Potency [2] | Potency [3] | Potency [4] | Potency [5] | Potency [6] | Potency [7] | Potency [8] | Potency [9]

CC1(C)O[C@@H]2[C@@H](CO[C@@]3(COS(N)(=O)=O)OC(C)(C)O[C@@H]23)O1
inactive: Potency [1] | Potency [2] | Potency [3] | Potency [4] | Potency [5] | Potency [6] | Potency [7] | Potency [8] | Potency [9]

CC1(C)O[C@@H]2C[C@H]3[C@@H]4C[C@H](F)C5=CC(=O)C=C[C@]5(C)[C@H]4[C@@H](O)C[C@]3(C)[C@]2(C(=O)CO)O1
inactive: Potency [1] | Potency [2] | Potency [3] | Potency [4] | Potency [5] | Potency [6] | Potency [7] | Potency [8]

CC(C)(Oc1ccc(Cl)cc1)C(=O)O
inactive: Potency [1] | Potency [2] | Potency [3] | Potency [4] | Potency [5] | Potency [6] | Potency [7] | Potency [8] | Potency [9]

Oc1cc(O)c2c(c1)O[C@H](c1ccc(O)c(O)c1)[C@H](O)C2
inactive: Potency [1] | Potency [2] | Potency [3] | Potency [4] | Potency [5] | Potency [6] | Potency [7] | Potency [8]

CC1=C(C(=O)O)N2C(=O)[C@@H](NC(=O)[C@H](N)c3ccc(O)cc3)[C@H]2SC1
inactive: Potency [1] | Potency [2] | Potency [3] | Potency [4] | Potency [5] | Potency [6] | Potency [7] | Potency [8] | Potency [9]

NC[C@H]1O[C@H](O[C@H]2[C@H](O[C@@H]3O[C@H](CO)[C@@H](O)[C@H]3O)C(O)[C@H](N)C[C@@H]2N)[C@H](N)[C@@H](O)[C@@H]1O (stereo partly specified)
inactive: activity change, negative = cytotoxic [1] 25.3% [at 9.22 µM] | activity change, negative = cytotoxic [2] 7.42% [at 11.5 µM] | activity change, negative = cytotoxic [3] 31.2% [at 9.22 µM] | activity change, negative = cytotoxic [4] 7.33% [at 11.5 µM] | activity change, negative = cytotoxic [5] 14% [at 9.22 µM] | activity change, negative = cytotoxic [6] -2.08% [at 9.22 µM] | activity change, negative = cytotoxic [7] -1.08% [at 9.22 µM] | activity change, negative = cytotoxic [8] 23.6% [at 9.22 µM] | activity change, negative = cytotoxic [9] 34.8% [at 9.22 µM]

COc1cc(OC)cc(OC)c1
inactive: Potency [1] | Potency [2] | Potency [3] | Potency [4] | Potency [5] | Potency [6] | Potency [7] | Potency [8]

C[C@H]1[C@H](NC(=O)/C(=N/OC(C)(C)C(=O)O)c2csc(N)n2)C(=O)N1S(=O)(=O)O (stereo in doubt)
inactive: Potency [1] | Potency [2] | Potency [3] | Potency [4] | Potency [5] | Potency [6] | Potency [7] | Potency [8]

CC(O)(P(=O)(O)O)P(=O)(O)O
inactive: Potency [1] | Potency [2] | Potency [3] | Potency [4] | Potency [5] | Potency [6] | Potency [7] | Potency [8] | Potency [9]

CCCCc1nc(Cl)c(CO)n1Cc1ccc(-c2ccccc2-c2nn[nH]n2)cc1
inactive: Potency [1] | Potency [2] | Potency [3] | Potency [4] | Potency [5] | Potency [6] | Potency [7] | Potency [8]

Cc1nc2n(c(=O)c1CCN1CCC(c3noc4cc(F)ccc34)CC1)CCC[C@H]2O
inactive: Potency [1] | Potency [2] | Potency [3] | Potency [4] | Potency [5] | Potency [6] | Potency [7] | Potency [8] | Potency [9]

COC(=O)CCc1ccc(OCC(O)CNC(C)C)cc1 (stereo unspecified)
inactive: Potency [1] | Potency [2] | Potency [3] | Potency [4] | Potency [5] | Potency [6] | Potency [7] | Potency [8]

Cc1c(F)c(N2CCNC(C)C2)cc2c1c(=O)c(C(=O)O)cn2C1CC1 (stereo unspecified)
inactive: Potency [1] | Potency [2] | Potency [3] | Potency [4] | Potency [5] | Potency [6] | Potency [7] | Potency [8] | Potency [9]

Cc1ccc(Nc2c(F)cccc2Cl)c(CC(=O)O)c1
inactive: Potency [1] | Potency [2] | Potency [3] | Potency [4] | Potency [5] | Potency [6] | Potency [7] | Potency [8]

C=CCc1ccc(O)c(OC)c1
inactive: Potency [1] | Potency [2] | Potency [3] | Potency [4] | Potency [5] | Potency [6] | Potency [7] | Potency [8]
